These results are taken from PubChem BioAssay.

SMILES strings stand for the structures. Calls of active or inactive are those of the source. Unless noted, how the calls were made is not given here.

Assay [1] can be described thus: compounds binding Alexa647 anti-His antibody – biochemical, small-molecule microarray, 635 nm fluorescence, artefact control for SMM control protein annotation, primary screen (AID 1128).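 Further: score merges feature fluorescence with signal-to-noise for each printed compound spot.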 The note with it: higher = more signal.
The test system of assay [2] is Human papillomavirus type 1a E7 protein (residues 1-88). Put plainly: HPV1a E7 small-molecule binders, primary screen, biochemical, small-molecule microarray, residues 1-88, 635 nm (AID 1129). The note with it: small-molecule microarray binding, fluorescence 635 nm; higher = more signal.
The target of assay [3] is Focal adhesion kinase 1 (Homo sapiens) (UniProt Q05397). Put plainly: PTK2 protein binding on printed compound slides – biochemical, small-molecule microarray, 635/667 nm fluorescence, BSA, DTT, primary screen (AID 1130).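 Further: composite of spot emission at 667 nm and signal to noise over triplicate slides.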 The note with it: 635 nm fluorescence, higher = more signal.
Assay [4] relates to Fibrinogen (Alexa647-labelled). Description: Alexa647-fibrinogen binding to printed small molecules – biochemical, small-molecule microarray, 635/667 nm fluorescence, artefact control for SMM control-protein annotation, profiling panel (AID 1131).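 Further: z-score merges 667 nm fluorescence with per-spot signal-to-noise over triplicate slides.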 The note with it: fibrinogen-A647 binding fluorescence, higher = more signal.
Assay [5] addresses Follistatin (Homo sapiens) (UniProt P19883). Put plainly: FST protein binding to printed compounds – biochemical, small-molecule microarray, 635/667 nm fluorescence, primary screen (AID 1132). The note with it: 635 nm fluorescence, higher = more signal.
Assay [6] has as its target Fibroblast growth factor 2 (Homo sapiens) (UniProt P09038). Put plainly: basic fibroblast growth factor binding to printed compounds – biochemical, small-molecule microarray, 635/667 nm fluorescence, primary screen (AID 1133). The note with it: FGF2, fluorescence 635/667, higher = more signal.
The nature of assay [7]: JC-1 mitochondrial potential readout, lung cancer cells – cell-based, A549, JC-1 fluorescence, basal, 24 h, 100 nL, profiling panel (AID 1138).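 Further: A549 lung adenocarcinoma cells under basal conditions with no added stimulus; test concentration not given here.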 The note with it: higher = more signal.
For another assay, the system named is Lefty1. Description: Lefty1 protein binding to printed compounds – biochemical, small-molecule microarray, 635/667 nm fluorescence, primary screen (AID 1139). The note with it: fluorescence 635/667, higher = more signal.
The test system of assay [8] is wheat germ agglutinin (Triticum aestivum), Alexa647-labelled. Put plainly: Alexa647-WGA lectin binding to printed small molecules – biochemical, small-molecule microarray, 635/667 nm fluorescence, artefact control for SMM control-protein annotation, profiling panel (AID 1140).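 Further: score merges 667 nm feature emission with signal to noise over triplicate slides.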 The note with it: WGA-A647 binding, 635 nm fluorescence, higher = more signal.
For assay [9], the target named is Luciferin 4-monooxygenase (Photinus pyralis) (UniProt P08659). Put plainly: inhibition of purified Photinus pyralis luciferase – biochemical, luminescence, purified enzyme, 2006 set, primary screen (AID 1141).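 Further: cell-free assay with purified firefly luciferase at 100 ng per well in PBS; test concentration not given here.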 The note with it: purified firefly luciferase, SteadyGlo luminescence, 30 min; higher = more signal, called active from +8 up or from −8 down.
Assay [10] has as its system Wnt5a (protein binding on small-molecule microarray). Description: small molecules binding Wnt5a protein – biophysical, small-molecule microarray, 635/667 nm fluorescence, primary screen (AID 1142).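 Further: fluorescence read at 667 nm with signal to noise per printed feature.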 The note with it: 635 nm fluorescence, higher = more signal.
Assay [11] is described as follows: ATP-based viability of Huh7 replicon cells – cell-based, CellTiter-Glo luminescence, basal, 48 h, cytotoxicity control for HCV replication inhibitor project, primary screen (AID 1143).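 Further: Huh7 hepatoma cells carrying a hepatitis C replication reporter with no stimulus; test concentration not given here.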 The note with it: higher = more signal, called active from +8 up or from −8 down.
A short description of assay [12]: Pseudomonas biofilm growth suppression – PAO1 strain, BacTiter-Glo luminescence, LB-PBS, primary screen (AID 1144). The note with it: P. aeruginosa PAO1 biofilm, 12 h, higher = more signal.
The nature of assay [13]: basal CRE-LacZ reporter activity in PC12 – cell-based, unstimulated, primary screen (AID 1145). The note with it: no forskolin, luminescence, 4.5 h, higher = more signal, called active from +8 up or from −8 down.
Assay [14] is described as follows: forskolin-driven CRE-LacZ activity in PC12 – cell-based, CRE-LacZ reporter, forskolin-stimulated, primary screen (AID 1146).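 Further: PC12 cells with 6xCRE LacZ reporter stimulated by forskolin 10 µM; beta-galactosidase reporter signal reflecting CREB driven transcription.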 The note with it: luminescence, 4.5 h, higher = more signal, called active from +8 up or from −8 down.
In assay [15] the target is Streptavidin (Streptomyces avidinii) (UniProt P22629). Put plainly: compounds binding control protein streptavidin – biophysical, small-molecule microarray, 635/667 nm fluorescence, artefact control for SMM compound annotation, primary screen (AID 1147).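 Further: signal reflects streptavidin binding to arrayed compounds as a control protein.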 The note with it: higher = more signal.
A short description of assay [16]: probe aInhba binding on compound microarray – biochemical, small-molecule microarray, 635/667 nm fluorescence, primary screen (AID 1148).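 Further: score merges 667nm spot fluorescence with signal-to-noise for antibody binding to printed compounds.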 The note with it: higher = more signal.
Assay [17] has as its target Torsin-1A (Homo sapiens) (UniProt O14656). Put plainly: TOR1A wild-type binding on microarray – cell lysate, small-molecule microarray, lysate, 635/667 nm, primary screen (AID 1149). The note with it: COS7 hTOR1A-WT lysate, 635 nm fluorescence, higher = more signal.
Assay [18] has the same target. Put plainly: torsin A mutant lysate binding on microarrays – cell lysate, small-molecule microarray, COS7 lysate, 635/667 nm fluorescence, primary screen (AID 1150).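 Further: score pools 667 nm emission and signal to noise measuring lysate protein binding.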 The note with it: COS7 hTOR1A mutant lysate, 635 nm fluorescence, higher = more signal.
Assay [19] concerns Sonic hedgehog protein (Shh). Put plainly: Sonic hedgehog microarray binding compounds – biochemical, small-molecule microarray, 635/667 nm fluorescence, primary screen (AID 1151).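 Further: Shh protein binding to compounds spotted on small-molecule microarray slides; score combines spot fluorescence intensity with signal-to-noise across triplicate slides.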 The note with it: 635 nm fluorescence, higher = more signal.

Sequence of Fibroblast growth factor 2 (Homo sapiens) (P09038 whole entry, looked up): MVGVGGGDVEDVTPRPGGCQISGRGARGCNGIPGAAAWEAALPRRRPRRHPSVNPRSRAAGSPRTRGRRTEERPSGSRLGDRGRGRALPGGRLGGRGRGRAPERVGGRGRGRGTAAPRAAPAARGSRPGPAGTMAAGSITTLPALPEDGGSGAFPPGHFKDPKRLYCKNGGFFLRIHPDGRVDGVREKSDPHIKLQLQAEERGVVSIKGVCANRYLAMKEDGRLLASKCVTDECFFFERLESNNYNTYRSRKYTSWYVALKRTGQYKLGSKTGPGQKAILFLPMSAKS
Sequence of Torsin-1A (Homo sapiens) (O14656 whole entry, looked up): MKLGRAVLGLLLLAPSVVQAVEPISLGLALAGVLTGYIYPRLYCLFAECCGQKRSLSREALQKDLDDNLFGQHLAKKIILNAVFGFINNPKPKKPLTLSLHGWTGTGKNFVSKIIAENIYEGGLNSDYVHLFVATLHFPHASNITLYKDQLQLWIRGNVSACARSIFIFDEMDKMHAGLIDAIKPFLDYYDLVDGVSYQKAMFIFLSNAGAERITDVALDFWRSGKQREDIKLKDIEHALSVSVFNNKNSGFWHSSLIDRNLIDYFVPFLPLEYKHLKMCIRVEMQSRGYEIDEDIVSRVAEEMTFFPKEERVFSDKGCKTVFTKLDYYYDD
Sequence of Luciferin 4-monooxygenase (Photinus pyralis) (P08659 whole entry, looked up): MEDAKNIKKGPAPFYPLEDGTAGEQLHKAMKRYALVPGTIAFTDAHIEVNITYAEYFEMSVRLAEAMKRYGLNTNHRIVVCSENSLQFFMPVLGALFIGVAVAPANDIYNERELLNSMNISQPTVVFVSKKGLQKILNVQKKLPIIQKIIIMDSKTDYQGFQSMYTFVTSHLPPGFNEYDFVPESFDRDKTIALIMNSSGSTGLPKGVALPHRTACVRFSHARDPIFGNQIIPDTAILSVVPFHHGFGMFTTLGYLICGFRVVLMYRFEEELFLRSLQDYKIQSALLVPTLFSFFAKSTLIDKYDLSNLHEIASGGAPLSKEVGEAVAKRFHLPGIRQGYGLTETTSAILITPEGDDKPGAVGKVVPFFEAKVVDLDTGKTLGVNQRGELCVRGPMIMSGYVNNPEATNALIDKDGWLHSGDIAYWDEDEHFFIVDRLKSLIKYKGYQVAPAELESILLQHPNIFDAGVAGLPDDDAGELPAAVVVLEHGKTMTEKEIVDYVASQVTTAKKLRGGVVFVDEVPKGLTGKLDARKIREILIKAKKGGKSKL
Sequence of Focal adhesion kinase 1 (Homo sapiens) (Q05397 whole entry, looked up): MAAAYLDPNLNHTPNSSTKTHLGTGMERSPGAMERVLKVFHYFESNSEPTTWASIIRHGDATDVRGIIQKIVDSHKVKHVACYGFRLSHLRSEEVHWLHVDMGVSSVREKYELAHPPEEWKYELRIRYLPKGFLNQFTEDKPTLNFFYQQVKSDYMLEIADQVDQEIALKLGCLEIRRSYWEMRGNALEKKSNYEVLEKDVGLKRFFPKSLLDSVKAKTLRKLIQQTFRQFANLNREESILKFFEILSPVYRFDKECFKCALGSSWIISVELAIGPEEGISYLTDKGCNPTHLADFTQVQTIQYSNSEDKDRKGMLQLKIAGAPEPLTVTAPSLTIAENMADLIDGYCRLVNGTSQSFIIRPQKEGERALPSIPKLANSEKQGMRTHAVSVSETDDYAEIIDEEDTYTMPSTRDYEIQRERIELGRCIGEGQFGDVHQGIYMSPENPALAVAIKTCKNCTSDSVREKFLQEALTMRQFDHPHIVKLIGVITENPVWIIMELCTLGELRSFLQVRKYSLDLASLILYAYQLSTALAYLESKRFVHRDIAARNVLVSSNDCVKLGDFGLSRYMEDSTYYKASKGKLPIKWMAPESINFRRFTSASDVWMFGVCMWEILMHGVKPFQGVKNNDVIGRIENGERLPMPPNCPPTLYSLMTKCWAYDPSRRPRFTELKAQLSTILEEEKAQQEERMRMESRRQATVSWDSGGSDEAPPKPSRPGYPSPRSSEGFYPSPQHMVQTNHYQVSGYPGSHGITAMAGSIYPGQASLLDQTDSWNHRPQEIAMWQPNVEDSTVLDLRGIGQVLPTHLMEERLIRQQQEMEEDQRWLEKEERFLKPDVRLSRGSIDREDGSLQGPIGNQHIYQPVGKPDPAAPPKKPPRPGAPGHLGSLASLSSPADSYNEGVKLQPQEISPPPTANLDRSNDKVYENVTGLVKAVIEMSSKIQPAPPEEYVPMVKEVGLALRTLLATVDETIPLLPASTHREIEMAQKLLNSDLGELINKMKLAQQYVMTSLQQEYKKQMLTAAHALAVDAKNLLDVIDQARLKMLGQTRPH
Sequence of Follistatin (Homo sapiens) (P19883 whole entry, looked up): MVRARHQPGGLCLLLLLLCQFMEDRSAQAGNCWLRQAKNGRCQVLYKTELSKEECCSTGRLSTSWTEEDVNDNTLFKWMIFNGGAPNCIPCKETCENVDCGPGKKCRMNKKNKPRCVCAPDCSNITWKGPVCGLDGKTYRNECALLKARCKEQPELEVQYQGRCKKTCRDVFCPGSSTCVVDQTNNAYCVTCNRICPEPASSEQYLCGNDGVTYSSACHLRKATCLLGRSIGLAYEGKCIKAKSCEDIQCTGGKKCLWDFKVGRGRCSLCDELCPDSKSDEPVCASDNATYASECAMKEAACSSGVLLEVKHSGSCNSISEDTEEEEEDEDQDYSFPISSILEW
Sequence of Streptavidin (Streptomyces avidinii) (P22629 whole entry, looked up): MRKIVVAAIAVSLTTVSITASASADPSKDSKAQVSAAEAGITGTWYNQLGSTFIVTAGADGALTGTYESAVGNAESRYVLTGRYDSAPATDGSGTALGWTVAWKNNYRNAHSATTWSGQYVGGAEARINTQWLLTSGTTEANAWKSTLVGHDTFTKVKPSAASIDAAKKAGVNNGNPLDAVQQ

As for `COCCOC(=O)N1C(=O)[C@@]2(c3cc(C#CCCO)ccc31)[C@H](C(=O)N1CCN(c3ncccn3)CC1)[C@H]1C(=O)O[C@H](c3ccccc3)[C@H](c3ccccc3)N1[C@@H]2c1ccc(O)cc1`, the composite z-score in assay [1] is 2.17; in [2], 1.22; in [3], 1.19; in assay [4], 0.928; in assay [5], 0.577; in assay [6], 0.088. Also, the composite z-score was 0.413 in the assay with Lefty1; 0.613 in assay [8]; 0.15 in [10]; -0.269 in [15]; -0.291 in [16]; -0.144 in the assay with Torsin-1A (Homo sapiens) [17]. Further, the figures for the composite z-score (with Torsin-1A (Homo sapiens) [18]; in [19]) were 0.522 and 1.11, respectively. Moreover, the z-score in assay [7] was 1.35; in assay [9], -0.979 (inactive); in assay [11] it was -1.79 (inactive); in [12], -0.798 (inactive); in [13], 0.484 (inactive); in assay [14] it was 0.268 (inactive).
As for `COCCOC(=O)N1C(=O)[C@@]2(c3cc(C#CCCO)ccc31)[C@H](c1ccccc1OCCO)N1[C@H](c3ccccc3)[C@H](c3ccccc3)OC(=O)[C@H]1[C@@H]2C(=O)N1CCc2cc(OC)c(OC)cc2C1`, the composite z-score in assay [1] was 1.86; in assay [2], 1.22; in [3], 0.405; in assay [4], 0.869; in assay [5], 1.14; in assay [6], 1.25. The composite z-score is 0.786 with Lefty1; 0.546 in assay [8]; 0.318 in assay [10]; 0.321 in assay [15]; -0.0448 in assay [16]; 1.17 with Torsin-1A (Homo sapiens) [17]. For the same molecule, the composite z-score came out at 1.18 with Torsin-1A (Homo sapiens) [18] and 1.2 in assay [19]. Also, the z-score is -0.0868 in assay [7]; -1.26 (inactive) in assay [9]; -1.07 (inactive) in assay [11]; 0.609 (inactive) in assay [12]; 1.72 (inactive) in assay [13]; 0.385 (inactive) in [14].
Regarding `CCCCN1CC=CC23O[C@@H]4C=CCOC(=O)[C@@H]4[C@H]2C(=O)N(C(CO)C(C)C)[C@@H]3C1=O` (stereo not given in full), the composite z-score in [1] was -1.13; in [2] it was -0.663; in assay [3], -0.813; in [4] it was -0.328; in assay [5] it was 0.389; in assay [6] it was 0.126. Further, the composite z-score in the assay with Lefty1 is -0.12; in [8] it was -0.708; in [10] it was -0.0661; in assay [15], -0.507; in [16] it was -0.34; with Torsin-1A (Homo sapiens) [17], -0.241. Moreover, the composite z-score in the assay with Torsin-1A (Homo sapiens) [18] was -0.436; in assay [19] it was 0.605. For the same molecule, the z-score was 0.406 in assay [7]; -0.606 (inactive) in assay [9]; 0.233 (inactive) in assay [11]; 0.946 (inactive) in assay [12]; 0.463 (inactive) in assay [13]; 0.547 (inactive) in [14].
`COC(=O)[C@@]1(CCS(=O)(=O)c2ccccc2)N=C(c2ccc(OCCCO)cc2)O[C@H]1c1ccccc1N=[N+]=[N-]`: the composite z-score in [1] was determined as 1.65; in assay [2], 1.21; in [3], 0.621; in assay [4], 0.757; in assay [5], 0.993; in assay [6] it was 0.89. Moreover, the composite z-score in the assay on Lefty1 came out at 0.162; in assay [8], 0.647; in assay [10] it was 0.0174; in [15], 0.586; in [16], 0.0519; with Torsin-1A (Homo sapiens) [17], 1.83. Also, the composite z-score in the assay with Torsin-1A (Homo sapiens) [18] was 1.04; in assay [19] it was 1.2. Also, the z-score was 0.797 in assay [7]; -1.93 (inactive) in [9]; -3.08 (inactive) in [11]; -0.16 (inactive) in assay [12]; 0.377 (inactive) in [13]; -0.112 (inactive) in assay [14].
